Results published in ChEMBL document CHEMBL4888484, “Replenishing the malaria drug discovery pipeline: Screening and hit evaluation of the MMV Hit Generation Library 1 (HGL1) against asexual blood stage Plasmodium falciparum ,using a nano luciferase reporter read-out” (2022).
The campaign covered roughly 150,000 compounds. About 540 (0.36%) showed an effect of 50% or more. The full list was thinned out, with strong results kept by preference.

tested on: Plasmodium falciparum; assay: Primary screen in NF54 nanoGlo assay, in single point, at 2uM, 72h; a lower Z score goes with more inhibition; type: functional, Erythrocyte; settings: timepoint 72 hour

Row | SMILES | % Inhibition | Z score
1 | Cc1cccc(Cl)c1C(=O)NC(C1CCNCC1)[C@H]1C[C@H](O)C1 (stereo partly drawn) | -9% | 1.88
2 | Nc1c2c(-c3ccc(F)cc3)nc(NCCN3CCCCC3)nc2nn1-c1ccc(Cl)cc1 | -19% | 1.69
3 | Cc1nc(C)c(CC(=O)N2CCN(c3ccccc3)CC2)c(=O)[nH]1 | -33% | 3.87
4 | NC(=O)[C@@H]1CCCN1S(=O)(=O)c1ccc2c(c1)CCC(=O)N2 | -13% | 1.82
5 | O=C(Cn1cc(S(=O)(=O)N2CCOCC2)ccc1=O)Nc1ccc(F)cc1Cl | 4% | -0.76
6 | Cc1ccccc1-n1c(=O)n(C2CCCCC2)c(=O)c2c1ncn2Cc1ccccc1 | -1% | 0.09
7 | COc1ccc(CC(=N)Nc2cc3cc(OC)c(OC)cc3c(Cc3ccc(OC)c(OC)c3)n2)cc1OC | 85% | -9.78
8 | COC(=O)c1ccc(C)c(OCc2cn3ccccc3c2C#N)c1 | -17% | 2.14
9 | Cc1cc(CNC(=O)N[C@@H]2CCc3cc(F)ccc32)on1 | -7% | 0.96
10 | Cc1cnc(NC(=O)c2nc(C)oc2-c2ccccc2)[nH]1 | -10% | 1.11
11 | CCCOc1ccc(C2C3C(=O)N(c4cccc5ccccc45)C(=O)C3ON2c2ccccc2)cc1OC (stereo not drawn) | -14% | 1.48
12 | O=c1[nH]c2ccc(NCc3cc(Cl)ccc3OCc3ccccc3F)cc2[nH]1 | 2% | -0.36
13 | CCOC(=O)c1cc2n(n1)C[C@@](C)(C(=O)NCCC(C)C)N(c1ccc(C)c(C)c1)C2=O | -6% | 0.75
14 | CCN(Cc1noc(C2CCC2)n1)Cc1ccccc1C#N | -1% | 0.12
15 | COc1cccc(CNC(=O)c2cnn3c4c(cnc23)C[C@@H](C)CC4)c1 | 0% | 0.03
16 | COc1ccc(F)cc1S(=O)(=O)N1CC2(C[C@H](CC(=O)NCC3CC3)CO2)C1 | -2% | 0.34
17 | Cc1[nH]c(CN2CCC[C@H](c3ncc[nH]3)C2)cc1C#N | -1% | 0.23
18 | Cc1ccc(S(=O)(=O)Nc2c(S(=O)(=O)c3ccccc3)c3nc4ccccc4nc3n2CCc2ccccc2)cc1 | 86% | -14.39
19 | COc1ccc(-c2cncc(CN3CCCC3)c2)cc1OC | -9% | 1.71
20 | N#C[C@H]1C(=O)c2ccccc2N(Cc2ccccc2)C1=O | -5% | 0.84
21 | CC(C)[C@H]1CN(C)CCN1Cc1ccc2cc(O)ccc2c1 | -17% | 2.23

Row | SMILES | % Inhibition | Z score
22 | Cc1cc(NC(=O)c2ccccc2C(=O)c2ccc(Cl)cc2)ccc1N1CCCC1=O | -10% | 1.56
23 | CC(C)c1ncc(CN(C)S(=O)(=O)N(C)C2CCCCC2)cn1 | -9% | 1.04
24 | Cc1cc(NC(=O)c2ccc(Cl)c(F)c2)nc(=O)[nH]1 | -4% | 0.38
25 | C[C@H]1CCc2c(cnc3c(C(=O)NCc4ccccc4)cnn23)C1 | 33% | 0.71
26 | COc1cc(C(=O)Nc2ccc3sc(NC(=O)c4cc(OC)c(OC)c(OC)c4)nc3n2)cc(OC)c1OC | 101% | -16.35
27 | COc1ccc(CC(=O)N2C3COCC2C3)nc1 | 33% | -3.69
28 | O=c1c2ccccc2nc(Cc2ccccc2)n1Nc1ccccc1 | -13% | 1.76
29 | CCc1nn(C)cc1NC(=O)N1CCN(C(=O)c2ccc(F)cc2)CC1 | 5% | -0.74
30 | CC(C)N(CC(=O)Nc1nccs1)C(=O)COCc1ccccc1 | -7% | 0.71
31 | OC1CCCCC1N1CCc2sccc2C1 (stereo not drawn) | -21% | 2.66
32 | CCN(C)C1(CNC(=O)c2cccc(-c3ncc(F)c(NC)n3)c2)CCCC1 | 3% | -0.53
33 | CCN(CC(=O)N1CCCNC(=O)[C@@H]1C)c1ccccc1 | -10% | 1.27
34 | CC(C)c1cc(=O)[nH]c(-n2nc(C3CC3)cc2NC(=O)c2ccccc2C(F)(F)F)n1 | 18% | -3.33
35 | COc1nccnc1-c1cc(O)cc(CC[C@H]2CCCCN2)c1 | -23% | 3.42
36 | CCCN1C(=O)c2ccccc2N2C(=O)CC[C@@]12C(=O)Nc1cccc(NC(C)=O)c1 | 8% | -1.31
37 | CCOc1ccc(-[n+]2cc(-c3ccccc3)n3c2CCC3)cc1 | 68% | -6.48
38 | CCOC1CC(N(C)S(=O)(=O)c2cnc(C)s2)C12CCC2 (stereo not drawn) | -5% | 0.63
39 | Cc1ccccc1CNC1C(=O)NCCC1C (stereo not drawn) | 74% | 1.17
40 | Cc1cc(C)n(Cc2c(C(=O)NCc3ccc(N(C)C)cc3)noc2C)n1 | -13% | 1.35
41 | O=C(NCC[C@H]1CCOC1)c1ccc(-c2ccc3cc[nH]c(=O)c3c2)cc1 | -14% | 1.37
42 | CCOC(=O)c1cn(CC2CCCCC2)c2nc(C)ccc2c1=O | 23% | -2.66

Row | SMILES | % Inhibition | Z score
43 | Cc1ccc(-n2nc(C)cc2NS(=O)(=O)c2c(C)nn(C(C)C)c2C)nn1 | -9% | 1.42
44 | O=C(c1cc(-c2ccco2)n[nH]1)N1CCC(N2CCC(Oc3ccccc3F)CC2)CC1 | 59% | -4.88
45 | CC(C)Nc1nc2nonc2n2nnnc12 | 31% | -3.95
46 | Cc1cc(C)c(-c2ccc(C(=O)N(C)CCn3ccnc3C)cc2)cc1C | -5% | 0.69
47 | CCc1cccc(NC(=O)N2CCN(C3=CC4=NC[C@H](C)N4C=N3)CC2)c1 | 58% | -5.02
48 | COC(=O)c1ccccc1NC(=O)C[C@@H]1Nc2cccc3cccc(c23)NC1=O | -5% | 0.52
49 | COC1CCCC1NC(=O)Nc1ncc(Br)cc1C (stereo not drawn) | 74% | -9.34
50 | CC(=O)Nc1ccc2nc(N3CCC(C(=O)N4CCC(N5CCCCC5)CC4)CC3)cc(C)c2c1 | 10% | -1.6
51 | Cc1ccc(-c2cccc(C(=O)NCC3CCOCC3)c2)c(C)n1 | -2% | 0.22
52 | Cc1cccc([C@@H](NC(=O)CC2OCCCO2)C(F)(F)F)c1 | 3% | -0.38
53 | COCCCN(CCC(=O)NCCc1ccccc1)C(=O)c1cc(C)oc1C | 2% | -0.18
54 | O=C1N[C@H]2CC[C@@H]1CN(C(=O)c1cccc(-c3ccc4nccc(O)c4c3)c1)C2 | -3% | 0.64
55 | CNC(=O)[C@@H]1C[C@H](NCc2cc(OC)c(OC)c(OC)c2)CN1CC(c1ccccc1)c1ccccc1 | 54% | -11.4
56 | Cc1nn(C)c2nc3c(c(N)c12)C(=O)C[C@@H](c1ccccc1)C3 | -14% | 1.9
57 | CCOc1ccc(NC(=O)C2CCN(c3c(C(=O)N(CC)CC)cnc4snc(C)c34)CC2)cc1 | 5% | -0.93
58 | COc1ccc2cc3n(c2c1)C[C@@](C)(C(=O)NC1CCCCCC1)N(CCN1CCCCCC1)C3=O | 2% | -0.31
59 | NC(=O)C[C@H]1CCN(c2nc(-c3ccccn3)nc3c2CCC3)C1 | -8% | 1.56
60 | Cc1ccccc1S(=O)(=O)N1CCN(c2c(C)n(-c3ccccc3)c(=O)n(C)c2=O)CC1 | 36% | -0.1
61 | O=C(NCCN1CCCC1)c1ccc2nc(-c3ccc(Cl)cc3)cn2c1 | 75% | -6.47
62 | COc1ccc2c(c1)[n+](CC(=O)c1ccc(-c3ccc(Br)cc3)cc1)c(CO)n2C | 70% | -5.57
63 | CCOCCCNC(=O)C1CCN(C(=O)c2cc3oc(C)cc3n2Cc2c(F)cccc2Cl)CC1 | -1% | 0.06

Row | SMILES | % Inhibition | Z score
64 | Cc1cc(C)cc(CCNC(=O)CN(C)S(C)(=O)=O)c1 | -4% | 0.7
65 | O=C(NCCc1ccc(Cl)cc1)c1ccc(Cn2c(=O)[nH]c3ccccc3c2=O)cc1 | -9% | 1.68
66 | COc1ccc(C(=O)C[n+]2nc(CNc3ccc(Br)cc3)n3c2CCCCC3)cc1 | 78% | -12.51
67 | Cc1nn(C2CCCC2)c2nc(-c3cc(CN(C)C)cs3)[nH]c12 | 69% | -9.28
68 | O=C(Nc1cccc(S(=O)(=O)NC2=NCCC2)c1)c1cc(Cl)c2c(c1)OCCCO2 | -11% | 1.51
69 | Cc1cc(S(=O)(=O)N(CCN(C)C)C2CCN(C)CC2)c(C)o1 | -16% | 1.43
70 | CCOc1cc2c(cc1CN1CCN(C)[C@]3(CCC(=O)N(C)CC3)C1)CCC2 | -10% | 1.92
71 | Cc1cc(C)nc(-n2nc(C)c(CCc3ccccc3)c2O)n1 | 32% | -3.67
72 | CN(Cc1ccsc1)C(=O)c1cc2ccccc2[nH]1 | 58% | -6.32
73 | O=C(Nc1onc2c1CCC2)c1ccc2ncsc2c1 | 0% | 0.01
74 | Cc1ccc(N2CCOCC2)c(NC(=O)C2CCCCC2)c1 | -1% | 0.12
75 | CN1CC[C@H](N(C)C(=O)c2ccc(-c3ccc4c(=O)[nH]ccc4c3)cc2)C1 | -4% | 0.47
76 | CCc1nsc(N2CC(C)N(CC#N)C(C)C2)n1 (stereo not drawn) | -3% | 0.45
77 | COc1ccc2cc3n(c2c1)C[C@@](C)(C(=O)NC1CCCC1)N(Cc1ccc(F)cc1)C3=O | 73% | -1.23
78 | COC(=O)c1ccc(C)c(NC(=O)c2cn(C)cn2)c1O | -2% | 0.17
79 | COc1c(C)cc(C(=O)[C@H]2CCCN(c3cc(N)ncn3)C2)cc1C | 78% | -15.48
80 | Cc1cc(N(C)C)ccc1NC(=O)CCN1C(=O)c2ccccc2N2C(=O)CC[C@]12C | 2% | -0.43
81 | O=C(O)c1cccc(CN2CCc3nc(C4CC4)ncc3C2)c1 | -13% | 1.45
82 | COc1ccc(C(=O)C[n+]2cc(-c3ccc(OC)cc3)n3c2CCCC3)cc1 | 65% | -8.89
83 | CCCc1cc(-c2nc(-c3ccc(-n4nc(C)cc4N)cc3)no2)n(C)n1 | 71% | -14.18
84 | Cc1cccc(OCC(O)CNC2C3CCCOC3C2(C)C)c1 (stereo not drawn) | -10% | 0.93
